B1: Caulobacter ParB omega fusion; a variant is named by its letters at X, in order, B8GW30 (parent)
chain: MESVVVGEPGMSEGRRGLGRGLSALLGEVDAAPAQAPGEQLGGSREAPIEILQRNPDQPRRTFREEDLEDLSNSIREKGVLQPILVRPSPDTAGEYQIVAGERAWRAAQRAGLKTVPIMVRELDDLAVLEIGIIENVQRADLNVLEEALSYKVLMEKFERTQENIAQTIGKSXSHVANXMRLLXLPDEVQSYLVSGELTAXHARAIAAAADPVALAKQIIEGGLSVRETEALARKAPNLSAGKSKGGRPPRVKDTDTQALESDLSSVLGLDVSIDHRGSTGTLTITYATLEQLDDLCNRLTRGI

Whole data set: some 81,000 sequences, median “one-hybrid fitness for binding parS DNA” near -0.17, cut for the highest 2% near 0.51. The entries come from a sample that favours the highest values as a whole. Some results are limits rather than exact numbers.

Variants of B1 are the subject of the experiment. Description: one-hybrid fitness for binding parS DNA (scaled: cognate 1, non-cognate 0); higher = stronger binding. To be noted: with parS DNA site. The method, boiled down:
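Fitness is the rescaled log change in variant-to-wild-type read ratio, measured by Illumina sequencing of plasmids before and after bacterial one-hybrid selection. The scale puts cognate at 1 and non-cognate at 0. Selection of Caulobacter ParB libraries, four specificity codons randomised, took place in E. coli USO with a HIS3 reporter, site 19 bp from the promoter, over 48 hours at 37°C on M9-minus-histidine with 0.1 mM IPTG and 5 mM 3-AT.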
For CLAE, the “one-hybrid fitness for binding parS DNA” value is no more than 0.2.
The result for SEHQ reads 0.354; that for DVPP, no more than 0.2.
As for PLMI, the “one-hybrid fitness for binding parS DNA” value is no more than 0.2.
Turning to HVLG, the “one-hybrid fitness for binding parS DNA” value was no more than 0.2.
Next, AYDG: no more than 0.2; RDDG: no more than 0.2.
The result for RPDG reads no more than 0.2; that for RCDG, 0.959; that for EYDG, no more than 0.2.
Next, SQTL: no more than 0.2; RKIF: no more than 0.2.
Consider RAIC, for which the “one-hybrid fitness for binding parS DNA” value was 0.782.
The result for RAIM reads 0.209; that for RSIN, 0.269.
Turning to RKIC, the “one-hybrid fitness for binding parS DNA” value came out at 0.811.
The result for RSIH reads no more than 0.2; that for RSIC, 0.718.
The result for RAPC reads 0.485; that for RPIC, no more than 0.2.
Next, RKPC: 0.488.
Take RCIC: the “one-hybrid fitness for binding parS DNA” value is 0.906.
Next, RDIC: no more than 0.2; ARLT: no more than 0.2.
On to THAD, for which the “one-hybrid fitness for binding parS DNA” value is no more than 0.2.
Take PYVA: the “one-hybrid fitness for binding parS DNA” value is no more than 0.2.
For HQCG, the “one-hybrid fitness for binding parS DNA” value is no more than 0.2.
In the case of HLKN, the “one-hybrid fitness for binding parS DNA” value was no more than 0.2.
The result for RHIN reads no more than 0.2; that for RHPC, 0.367.
The result for RHIC reads 0.651; that for RNKD, no more than 0.2; that for RNVR, no more than 0.2.
With RNKC, the “one-hybrid fitness for binding parS DNA” value worked out at 0.917.
The result for RNVF reads no more than 0.2.
Take RNKP: the “one-hybrid fitness for binding parS DNA” value was no more than 0.2.
As to RNVC, the “one-hybrid fitness for binding parS DNA” value turned out to be 0.599.
IKLC: the “one-hybrid fitness for binding parS DNA” value was no more than 0.2.
The result for LQAE reads no more than 0.2; that for IYHY, no more than 0.2.
The result for VEVT reads no more than 0.2; that for NPKT, no more than 0.2.
Next, ITLC: no more than 0.2.
For ARFV, the “one-hybrid fitness for binding parS DNA” value was no more than 0.2.
Next, RIKK: no more than 0.2; RIKG: 0.959; RIVG: 0.946.
The result for RIKN reads 0.451; that for RIVR, no more than 0.2.
RIVF: the “one-hybrid fitness for binding parS DNA” value amounted to 0.378.
On to HGLV, for which the “one-hybrid fitness for binding parS DNA” value was no more than 0.2.
Next, DGHT: no more than 0.2; QIRE: no more than 0.2.
The result for RTPF reads no more than 0.2; that for RTIM, 0.279; that for RTIY, 0.418.
As to RTPC, the “one-hybrid fitness for binding parS DNA” value was determined as 0.625.
The result for RTIC reads 0.912.
Take QSQK: the “one-hybrid fitness for binding parS DNA” value is no more than 0.2.
The result for CSYS reads no more than 0.2; that for TQQS, no more than 0.2; that for RYDY, 0.422.
As to RYNN, the “one-hybrid fitness for binding parS DNA” value came to 0.364.
Next, RYNP: no more than 0.2; RYDC: 0.949; RYDQ: 0.223.
Turning to RYNC, the “one-hybrid fitness for binding parS DNA” value turned out to be 0.86.
For the variant PYET, the “one-hybrid fitness for binding parS DNA” value was no more than 0.2.
Consider QEHT, for which the “one-hybrid fitness for binding parS DNA” value was no more than 0.2.
Regarding KIRI, the “one-hybrid fitness for binding parS DNA” value is no more than 0.2.
Turning to THLT, the “one-hybrid fitness for binding parS DNA” value is no more than 0.2.
The result for CDLR reads no more than 0.2; that for RINA, 0.596.
The result for RIDA reads 0.55; that for NINA, no more than 0.2; that for GNPS, no more than 0.2.
The result for RCND reads no more than 0.2.
VLGC: the “one-hybrid fitness for binding parS DNA” value is no more than 0.2.
The result for NLPL reads no more than 0.2; that for PQIT, no more than 0.2; that for SCSQ, no more than 0.2.
In the case of QQAG, the “one-hybrid fitness for binding parS DNA” value was no more than 0.2.
As for RKIH, the “one-hybrid fitness for binding parS DNA” value was no more than 0.2.
Consider RKPG, for which the “one-hybrid fitness for binding parS DNA” value was 0.552.
Regarding RKIN, the “one-hybrid fitness for binding parS DNA” value amounted to 0.322.
As for RKPD, the “one-hybrid fitness for binding parS DNA” value is no more than 0.2.
Next, RKPP: no more than 0.2; RKIG: 0.855.
Next, MVDG: no more than 0.2; KIKY: no more than 0.2.
On to NDWV, for which the “one-hybrid fitness for binding parS DNA” value is no more than 0.2.
Next, VADQ: no more than 0.2.
Next, INHN: no more than 0.2; RTYW: 0.262.
The result for RPKW reads no more than 0.2; that for RTDW, no more than 0.2; that for RTRW, 0.542.

Values taken from a collection of fitness landscapes (doi:10.1016/j.celrep.2020.107928).
